Laboratory results reported in PubChem BioAssay AID1159580 (chemical genetic matrix, 2015).
Where “and” joins values, the source holds several entries; their conditions need not be identical. Identical values can stand only once. Among all 5,500 compounds or so, about 2,000 (36%) were called active. Another 18% or so got no clear call; they are omitted. Cut-off read from the data, not from the text of the source: active = normalized growth mostly below about 0.91 (no sharp cut-off); inconclusive = no clear call, values can overlap the other calls; inactive = mostly above about 0.92. The list shows a part of the results.

Test: chemical genetic growth profiling, strain panel (AID 1159580);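 note: tested at 20 µM; growth read once vehicle control cultures reached saturation at 30 °C; 1 = growth at the plate median or of vehicle wells; lower values mean less growth of the strain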
Conditions: S. cerevisiae deletion strains, growth OD

Measured: normalized growth

CCCC(=O)Nc1ccc(OCC(O)CNC(C)C)c(C(C)=O)c1 (stereo unspecified)
inactive: locus YAL013W, strain DEP1, active compounds read low 1.02 | locus YAL021C, strain ccr4, active compounds read low 1 | locus YAL026C, strain drs2, active compounds read low 1.03 | locus YAL030W, strain snc1, active compounds read low 1.02 | locus YBL061C, strain skt5, active compounds read low 1.02 | locus YBR009C, strain hhf1, active compounds read low 1 | locus YBR021W, strain FUR4, active compounds read low 1.02 | locus YBR023C, strain chs3, active compounds read low 1.02 | locus YBR171W, strain sec66, active compounds read low 1.02 | locus YBR229C, strain ROT2, active compounds read low 1.01 | locus YBR231C, strain swc5, active compounds read low 1.04 | locus YBR279W, strain paf1, active compounds read low 1.02 | locus YCL011C, strain gbp2, active compounds read low 1.03 | locus YCL016C, strain dcc1, active compounds read low 1.03 | locus YCL029C, strain bik1, active compounds read low 1.02 | locus YCL069W, strain vba3, active compounds read low 1.02 | locus YCR088W, strain abp1, active compounds read low 1.01 | locus YDL005C, strain med2, active compounds read low 1.01 | locus YDL035C, strain GPR1, active compounds read low 1.02 | locus YDL040C, strain nat1, active compounds read low 1 | locus YDL074C, strain BRE1, active compounds read low 1.05 | locus YDL101C, strain DUN1, active compounds read low 1.02 | locus YDL134C, strain PPH21, active compounds read low 1.01 | locus YDL185W, strain tfp1, active compounds read low 1.02 | locus YDL192W, strain arf1, active compounds read low 1.02 | locus YDR001C, strain nth1, active compounds read low 1.02 | locus YDR069C, strain doa4, active compounds read low 1.01 | locus YDR101C, strain arx1, active compounds read low 1.01 | locus YDR137W, strain rgp1, active compounds read low 1.01 | locus YDR150W, strain NUM1, active compounds read low 1.02 | locus YDR159W, strain sac3, active compounds read low 0.984 | locus YDR162C, strain NBP2, active compounds read low 1.01 | locus YDR195W, strain ref2 0.999 | locus YDR297W, strain sur2, active compounds read low 1.01 | locus YDR318W, strain mcm21, active compounds read low 1.02 | locus YDR334W, strain swr1, active compounds read low 1.01 | locus YDR335W, strain msn5, active compounds read low 1.01 | locus YDR388W, active compounds read low 1.01 | locus YDR392W, strain spt3, active compounds read low 0.995 | locus YDR502C, strain sam2, active compounds read low 1.02 | locus YEL003W, strain gim4, active compounds read low 1.02 | locus YEL037C, strain rad23, active compounds read low 1.02 | locus YEL061C, strain CIN8 (second series), active compounds read low 1.04 | locus YEL061C, strain CIN8, active compounds read low 1.01 | locus YER015W, strain faa2, active compounds read low 1.01 | locus YER016W, strain bim1, active compounds read low 1.03 | locus YER110C, active compounds read low 1.02 | locus YER111C, strain swi4, active compounds read low 1.01 | locus YER155C, strain BEM2 (second series), active compounds read low 0.985 | locus YER155C, strain BEM2, active compounds read low 1.02 | locus YER167W, strain BCK2, active compounds read low 1.04 | locus YFR010W, strain ubp6, active compounds read low 1.01 | locus YGL078C, strain dbp3, active compounds read low 1.01 | locus YGL086W, strain mad1, active compounds read low 0.996 | locus YGL167C, strain pmr1, active compounds read low 1.02 | locus YGL173C, strain kem1, active compounds read low 1.02 | locus YGL227W, strain vid30, active compounds read low 1.03 | locus YGL240W, strain doc1, active compounds read low 0.984 | locus YGL248W, strain PDE1, active compounds read low 1.01 | locus YGL253W, strain hxk2, active compounds read low 1.01 | locus YGR078C, strain PAC10, active compounds read low 1.03 | locus YGR135W, strain pre9, active compounds read low 1.02 | locus YGR229C, strain SMI1, active compounds read low 1.03 | locus YGR252W, strain gcn5, active compounds read low 0.965 | locus YHR013C, strain ard1, active compounds read low 1.02 | locus YHR027C, strain rpn1, active compounds read low 1.02 | locus YHR030C, strain SLT2, active compounds read low 1.01 and 1.04 | locus YHR079C, strain IRE1 (second series), active compounds read low 1.02 | locus YHR079C, strain IRE1, active compounds read low 1.01 | locus YHR094C, strain hxt1, active compounds read low 1.01 | locus YHR129C, strain ARP1, active compounds read low 1.01 | locus YHR142W, strain chs7, active compounds read low 1.04 | locus YHR200W, strain rpn10, active compounds read low 1.02 | locus YIL066C, strain RNR3, active compounds read low 1.02 | locus YIL073C, strain SPO22, active compounds read low 1.05 | locus YIL125W, strain kgd1, active compounds read low 1.01 | locus YIR030C, strain dcg1, active compounds read low 1.02 | locus YJL092W, strain hpr5, active compounds read low 1.01 | locus YJL095W, strain BCK1 (second series), active compounds read low 1.02 | locus YJL095W, strain BCK1, active compounds read low 1.03 and 1.01 | locus YJL115W, strain asf1, active compounds read low 1.01 | locus YJL129C, strain trk1, active compounds read low 1.01 | locus YJL134W, strain LCB3, active compounds read low 1.01 | locus YJL154C, strain vps35, active compounds read low 1.01 | locus YJL164C, strain tpk1, active compounds read low 0.999 | locus YJL166W, strain qcr8, active compounds read low 1.01 | locus YJL168C, strain set2, active compounds read low 1.02 | locus YJL187C, strain SWE1 (second series), active compounds read low 1.02 | locus YJL187C, strain SWE1, active compounds read low 1.02 | locus YJR043C, strain POL32, active compounds read low 1.05 | locus YJR066W, strain TOR1, active compounds read low 0.957
